For 86 compounds, activity change, negative = cytotoxicity results are on record in PubChem BioAssay AID652042 (Broad Institute, 2013).

About 350 (32%) of roughly 1,100 compounds were called active. How the calls were made is not given here. Only a sample is shown. Results with a measured potency or affinity are listed apart.

A short description of the experiment: CEM21 lymphoblast cell cytotoxicity, dose response, cytotoxicity control for viral fusion inhibitor project, CellTiter-Glo luminescence, cherry-picked (AID 652042). The note with it: CEM21 cells viability, CellTiter-Glo ATP luminescence, 24 h; series mostly up to 35 µM. In general terms: Cellular ATP, detected with luciferase, serves as a proxy for viable cell number.
With `COc1ccc(S(=O)(=O)N2CCCCC2)cc1NC(=O)CCCOc1ccc(C)cc1`, the activity change, negative = cytotoxicity entry was “inactive”.
Next, `COc1ccc(S(=O)(=O)N2CCCCC2)cc1NC(=O)Cc1sc(C)nc1-c1ccc(F)cc1`: “inactive”; `COc1ccc(NC(=O)c2cc(CC(C)C)nc3ccccc23)cc1`: “inactive”; `CC[C@@]12C(=O)N(c3cccc(F)c3)C(=O)N1[C@H](c1ccc(Cl)cc1)[C@@H]1C(=O)N(C3CCCCC3)C(=O)[C@@H]12`: “inactive”.
The result for `Nc1ccc(-c2nc3ccc(C(=O)O)cc3s2)cc1` reads “inactive”.
As for `COc1ccccc1CNC(=O)C[C@H]1C[C@@H]2c3cc(NC(=O)c4cccnc4)ccc3O[C@@H]2[C@@H](CO)O1`, the activity change, negative = cytotoxicity entry is “inactive”.
As for `COC(=O)c1c(C)oc(C)c1S(=O)(=O)NC(c1ccccc1)c1ccccc1`, the activity change, negative = cytotoxicity entry was “inactive”.
The result for `Cc1cc(C)n2nc(NCc3cccc(Br)c3)nc2n1` reads “inactive”; that for `Cc1cc(Oc2ccc(C#N)cc2)nc(NCc2ccccc2)n1`, “inactive”.
Next, `COc1ccc(Nc2c(CCc3ccccc3)nc3nc(C)cc(C)n23)cc1`: “inactive”; `CCOc1ccc(C(C)=O)cc1COC(=O)c1ccccc1C(=O)N(C)Cc1ccccc1`: “inactive”; `Cc1ccc(Cn2ncc3c(N4CCN(c5ccc(C)cc5)CC4)ncnc32)cc1`: “inactive”.
For the compound `Clc1ccc(OCCN2CCN(c3ncnc4sccc34)CC2)cc1`, the activity change, negative = cytotoxicity result was “inactive”.
Next, `CSc1ncccc1C(=O)OCC(=O)Nc1ccc(C)c(S(=O)(=O)N2CCOCC2)c1`: “inactive”; `O=C(COC(=O)c1cccc(S(=O)(=O)N2CCOCC2)c1)NCc1ccccc1`: “inactive”.
Turning to `Cc1noc(C)c1S(=O)(=O)N(C)C[C@H]1Oc2ccc(NC(=O)Nc3ccccc3)cc2CC(=O)N([C@H](C)CO)C[C@H]1C`, the activity change, negative = cytotoxicity entry is “inactive”.
The result for `COc1ccc(S(=O)(=O)Nc2ccc3c(c2)CC(=O)N([C@H](C)CO)C[C@H](C)[C@H](CN(C)S(=O)(=O)c2ccccc2)O3)cc1` reads “inactive”; that for `C=CC[n+]1c(-c2ccc(OC)c(OC)c2)csc1NNC(=O)Nc1ccccc1`, “inactive”.
The result for `C=C1CCN([C@@H](CC(C)C)C(=O)Nc2ccc(OC)cc2)S(=O)(=O)c2ccccc21` reads “inactive”.
Next, `Cc1nn(C)c(Cl)c1NC(=O)OCc1ccc(Cl)cc1Cl`: “inactive”.
`O=C(Nc1ccc(Cl)cn1)C1CCCN1S(=O)(=O)c1cccc2ccccc12` (stereo unspecified): the activity change, negative = cytotoxicity entry was “inactive”.
For the compound `CNc1nc2c(c(=O)n(C)c(=O)n2C)n1Cc1ccccc1`, the activity change, negative = cytotoxicity result was “inactive”.
Next, `CC(Cl)=CCn1c(NCCc2ccccc2)nc2c1c(=O)n(C)c(=O)n2C`: “inactive”; `O=C(N[C@@H]1CC[C@H](CCNS(=O)(=O)c2ccc(F)cc2)O[C@@H]1CO)C1CC1`: “inactive”; `CCOC(=O)C1CCCN(Cc2nc(N)nc(Nc3ccc(OC)cc3)n2)C1` (stereo unspecified): “inactive”.
Turning to `O=C(CN1C(=O)c2ccccc2S1(=O)=O)c1ccccc1Cl`, the activity change, negative = cytotoxicity entry is “inactive”.
The result for `C[C@H](CO)N1C[C@H](C)[C@H](CN(C)S(=O)(=O)c2ccccc2)Oc2ccc(NS(=O)(=O)c3ccc(F)cc3)cc2CC1=O` reads “inactive”.
Next, `C[C@H](CO)N1C[C@H](C)[C@H](CN(C)C(=O)Nc2ccccc2)Oc2c(NS(=O)(=O)c3ccc(F)cc3)cccc2C1=O`: “inactive”; `C[C@H]1CN([C@@H](C)CO)C(=O)c2cc(NS(C)(=O)=O)ccc2O[C@@H]1CN(C)Cc1ccc(Cl)c(Cl)c1`: “inactive”; `Cc1ccc(S(=O)(=O)Nc2ccc3c(c2)CC(=O)N([C@H](C)CO)C[C@H](C)[C@H](CN(C)S(=O)(=O)c2ccccc2)O3)cc1`: “inactive”.
Next, `C[C@@H]1CN([C@H](C)CO)C(=O)c2cccc(NS(=O)(=O)c3ccc(F)cc3)c2O[C@@H]1CN(C)Cc1ccc(C(F)(F)F)cc1`: “inactive”; `C[C@@H]1CN([C@H](C)CO)C(=O)c2cccc(NS(=O)(=O)c3ccc(Cl)cc3)c2O[C@H]1CN(C)CC1CCCCC1`: “inactive”; `C[C@H]1CN([C@@H](C)CO)C(=O)c2cccc(NS(=O)(=O)c3ccc(Cl)cc3)c2O[C@@H]1CN(C)Cc1ccc(C(F)(F)F)cc1`: “inactive”.
As for `C[C@H](CO)N1C[C@H](C)[C@H](CN(C)S(=O)(=O)c2ccc(F)cc2)Oc2ccc(NS(=O)(=O)c3ccccc3)cc2CC1=O`, the activity change, negative = cytotoxicity result was “inactive”.
Next, `Clc1ccc2c(c1)C(C1=NCCN1)c1ccccc1CS2` (stereo unspecified): “inactive”; `C[C@@H]1CN([C@@H](C)CO)C(=O)c2cc(NC(=O)c3ccccc3)ccc2O[C@@H](C)CCCCO[C@H]1CN(C)Cc1ccc(C(=O)O)cc1`: “inactive”.
Next, `CC1CCC(NC(=O)CCn2ccc3cc(S(=O)(=O)N4CCCC4)ccc32)CC1` (stereo unspecified): “inactive”.
Next, `Cc1cc(C)c(S(=O)(=O)N2CCCCC2)cc1N(C)S(=O)(=O)c1ccc(Cl)cc1`: “inactive”; `CC(=O)C1=C(C)N(Cc2ccc(Br)cc2)C(=S)NC1c1cccc(Cl)c1` (stereo unspecified): “inactive”.
`COc1ccc(C2=Nn3c(nnc3-c3ccncc3)SC2)cc1`: the activity change, negative = cytotoxicity result is “inactive”.
As for `C=CCN(Cc1ccc(OC)c(OC)c1)C(=O)c1cc2cc(F)ccc2[nH]1`, the activity change, negative = cytotoxicity result is “inactive”.
As for `COc1ccc(-c2noc(CCCC(=O)O)n2)cc1`, the activity change, negative = cytotoxicity entry was “inactive”.
Next, `COc1cccc(NC(=O)Nc2cccc(C(=O)O)c2)c1`: “inactive”; `CN(C)c1ccc(O)c2c1CC1CC3[C@@H](N(C)C)C(=O)C(C(N)=O)=C(O)[C@]3(O)C(=O)C1=C2O` (stereo partly specified): “inactive”; `CC1(C)CC2CC(C)(CN2S(=O)(=O)c2cccc(C(=O)OCC(=O)NC(N)=O)c2)C1` (stereo unspecified): “inactive”.
Next, `COc1ccccc1C(=O)NC(CCSC)C(=O)N1CCN(C/C=C/c2ccccc2)CC1` (stereo unspecified): “inactive”; `COCCn1c(=S)[nH]c2cc(C(=O)N3CCN(Cc4ccc5c(c4)OCO5)CC3)ccc2c1=O`: “inactive”; `CCCCCn1c(=O)[nH]c2cc(C(=O)N3CCN(Cc4ccc5c(c4)OCO5)CC3)ccc2c1=O`: “inactive”.
Next, `NC(=O)c1sc2nc3c(c(-c4cccs4)c2c1N)CCCCC3`: “inactive”; `Cc1ccc(S(=O)(=O)N(C)C[C@@H]2Oc3ccc(NS(=O)(=O)c4c(C)noc4C)cc3CC(=O)N([C@H](C)CO)C[C@@H]2C)cc1`: “inactive”; `C[C@H]1CN([C@@H](C)CO)C(=O)c2c(c3ccccc3n2C)-c2ccccc2CO[C@H]1CN(C)C(=O)CCC(F)(F)F`: “inactive”.
With `C[C@H](CO)N1C[C@H](C)[C@H](CN(C)S(=O)(=O)c2ccccc2)Oc2ncc(/C=C/c3ccccc3)cc2C1=O`, the activity change, negative = cytotoxicity entry was “inactive”.
Next, `CCOC(=O)[C@@H]1[C@H]2COc3ccc(Br)cc3[C@@H]2N2C(=O)N(c3ccccc3)C(=O)[C@@]12C`: “inactive”.
The result for `CC(C)(C)c1ccc(-n2ncc3c2CCCC3NC(=O)CN2CCCC2=O)cc1` (stereo unspecified) reads “inactive”.
The result for `Cc1cc(C(=O)NC2CCCc3c2cnn3-c2ccc(C(C)(C)C)cc2)nn1C` (stereo unspecified) reads “inactive”; that for `CCC12CN(S(=O)(=O)c3ccc(C)cc3)CC(CC)(CN(S(=O)(=O)c3ccc(C)cc3)C1)C2=O`, “inactive”; that for `O=C(C[C@@H]1C/C=C/CC[C@@H](Cc2ccc(F)cc2)C(=O)O[C@H](c2ccccc2)CNC1=O)NCCO`, “inactive”.
`CC[C@@]12C(=O)N(c3ccc(C)cc3)C(=O)N1[C@H](c1ccc(OC)cc1)[C@@H]1C(=O)N(C(C)(C)C)C(=O)[C@@H]12`: the activity change, negative = cytotoxicity entry is “inactive”.
`O=C(c1ccc2ncsc2c1)N1CCN(c2nc3ccccc3s2)CC1`: the activity change, negative = cytotoxicity result is “inactive”.
The result for `Cc1cc(CSc2ccccc2)ccc1NC(=O)c1ccc(CN2CCOCC2)cc1` reads “inactive”; that for `CCCOc1ccc2ccccc2c1/C=N/n1cnnc1`, “inactive”; that for `COC(=O)C[C@H]1C=C[C@H](NC(=O)c2ccccn2)[C@@H](CO)O1`, “inactive”.
The result for `CS(=O)(=O)N1CCN(c2ccccc2NC(=O)C(c2ccccc2)c2ccccc2)CC1` reads “inactive”; that for `C[C@@H]1CNC(=O)c2c(C(=O)N3CCN(c4ccccc4)CC3)ncn21`, “inactive”.
Next, `O=C(N(Cc1ccccc1)c1ccccn1)C12CC3CC(CC(C3)C1)C2`: “inactive”; `CCNC1CCC(Nc2ccnc3cc(Cl)ccc23)CC1` (stereo unspecified): “inactive”; `O=C(Nc1cccc(F)c1)c1cc(S(=O)(=O)N2CCC(C(=O)O)CC2)ccc1F`: “inactive”.
With `CC(C)OCCCn1c(=S)[nH]c2ccc(N3CCOCC3)cc2c1=O`, the activity change, negative = cytotoxicity entry is “inactive”.
The result for `Cc1ccc(C(=O)CN2C(=O)c3ccccc3S2(=O)=O)cc1` reads “inactive”; that for `O=C(Nc1ccccc1N1CCN(C(=O)c2ccccc2)CC1)c1ccc(Br)o1`, “inactive”.
Next, `O=C(c1ccc(S(=O)(=O)Nc2ccc(F)cc2)cc1)N1CCN(C(=O)c2ccco2)CC1`: “inactive”.
As for `CCOC(=O)c1cccc(NS(=O)(=O)c2ccc(NC(C)=O)cc2)c1`, the activity change, negative = cytotoxicity entry is “inactive”.
The result for `COc1cc2c(c(OCC(=O)NC(C)C)c1)C(=O)O[C@@H](C)CCCC(=O)CCCCC2` reads “inactive”.
The result for `Nc1c(Cl)cc2c(c1Oc1ccccc1)C(=O)c1ccccc1C2=O` reads “inactive”; that for `CN(Cc1cccs1)c1ncnc2sccc12`, “inactive”.
As to `C[C@@H]1CN([C@H](C)CO)C(=O)c2cccc(NC(=O)C3CCCCC3)c2O[C@H]1CN(C)Cc1ccccc1`, the activity change, negative = cytotoxicity entry was “inactive”.
The result for `C[C@@H]1CN([C@H](C)CO)C(=O)c2cccc(NC(=O)c3ccncc3)c2O[C@@H]1CN(C)Cc1ccc(C(=O)O)cc1` reads “inactive”; that for `C[C@@H]1CN([C@H](C)CO)C(=O)c2cccc(NC(=O)c3ccncc3)c2O[C@H]1CN(C)CC1CCCCC1`, “inactive”; that for `C[C@H]1CN([C@@H](C)CO)C(=O)c2cccc(NC(=O)c3ccncc3)c2O[C@@H]1CN(C)C(=O)Nc1cccc2ccccc12`, “inactive”.
Next, `CC(C)(C)c1ccc(-c2noc(CCC(N)=O)n2)cc1`: “inactive”; `Cc1n[nH]c(C)c1S(=O)(=O)N(CC(=O)NC1CCCC1)c1ccc(C(C)C)cc1`: “inactive”.
Next, `COc1ccc(Cl)cc1NC(=O)CN(C1CCCCC1)S(C)(=O)=O`: “inactive”.
In the case of `CCOc1ccc(N(CC(=O)NCCSCc2ccc(Cl)cc2)S(C)(=O)=O)cc1`, the activity change, negative = cytotoxicity entry is “inactive”.
Next, `CCCN(CC(=O)Nc1ccccc1OC)C(=O)c1cccc(S(=O)(=O)NCc2ccccc2)c1`: “inactive”; `C#CCn1c(=O)c2c(ncn2C)n(C)c1=O`: “inactive”; `C=C1CCN([C@H](C(=O)OCc2cccc(C)c2)C(C)C)S(=O)(=O)c2ccccc21`: “inactive”.
